Experimental data from the supplement of paper PMC11732987, “Enantioselective OTUD7B fragment discovery through chemoproteomics screening and high-throughput optimisation” (Communications Chemistry, 2025).

Key:
Assay in all cases: log2 ratio of Biotin-Ahx-Ub-VS probe labelling (fragment/DMSO); higher = less target engagement (more negative = stronger competition), active = hit call of the paper (q ≤ 0.05, log2 ratio ≤ -1)
Conditions in all cases: compound concentration: 200 uM; treatment time: 3 h
OTUD6B = target: T1, OTUD6B (UniProt Q8N6M0)
T1 sequence (whole entry): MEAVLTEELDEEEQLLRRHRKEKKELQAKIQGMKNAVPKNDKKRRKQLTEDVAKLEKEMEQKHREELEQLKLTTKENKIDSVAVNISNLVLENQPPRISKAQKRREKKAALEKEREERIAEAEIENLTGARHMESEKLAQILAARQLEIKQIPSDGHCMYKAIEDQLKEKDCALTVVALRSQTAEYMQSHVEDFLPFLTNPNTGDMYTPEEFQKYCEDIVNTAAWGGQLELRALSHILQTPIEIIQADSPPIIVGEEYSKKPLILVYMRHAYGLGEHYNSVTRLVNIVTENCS
Method in brief: (§1)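 Triplicate samples of HEK293T lysate, 495 µg each, received fragment at 200 µM or vehicle for 3 h, followed by Biotin-Ahx-Ub-VS (0.5 µM final) for 1 h. After NeutrAvidin enrichment of labelled DUBs and LysC/trypsin digestion, peptides were run by diaPASEF LC-MS/MS. The values are average log2 fragment/vehicle ratios from global-median-normalised Spectronaut label-free quantities, tested by unpaired t-test on proteins having ≥2 unique peptides.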

OTUD7B = target: T2, OTUD7B (UniProt Q6GQQ9)
T2 sequence (whole entry): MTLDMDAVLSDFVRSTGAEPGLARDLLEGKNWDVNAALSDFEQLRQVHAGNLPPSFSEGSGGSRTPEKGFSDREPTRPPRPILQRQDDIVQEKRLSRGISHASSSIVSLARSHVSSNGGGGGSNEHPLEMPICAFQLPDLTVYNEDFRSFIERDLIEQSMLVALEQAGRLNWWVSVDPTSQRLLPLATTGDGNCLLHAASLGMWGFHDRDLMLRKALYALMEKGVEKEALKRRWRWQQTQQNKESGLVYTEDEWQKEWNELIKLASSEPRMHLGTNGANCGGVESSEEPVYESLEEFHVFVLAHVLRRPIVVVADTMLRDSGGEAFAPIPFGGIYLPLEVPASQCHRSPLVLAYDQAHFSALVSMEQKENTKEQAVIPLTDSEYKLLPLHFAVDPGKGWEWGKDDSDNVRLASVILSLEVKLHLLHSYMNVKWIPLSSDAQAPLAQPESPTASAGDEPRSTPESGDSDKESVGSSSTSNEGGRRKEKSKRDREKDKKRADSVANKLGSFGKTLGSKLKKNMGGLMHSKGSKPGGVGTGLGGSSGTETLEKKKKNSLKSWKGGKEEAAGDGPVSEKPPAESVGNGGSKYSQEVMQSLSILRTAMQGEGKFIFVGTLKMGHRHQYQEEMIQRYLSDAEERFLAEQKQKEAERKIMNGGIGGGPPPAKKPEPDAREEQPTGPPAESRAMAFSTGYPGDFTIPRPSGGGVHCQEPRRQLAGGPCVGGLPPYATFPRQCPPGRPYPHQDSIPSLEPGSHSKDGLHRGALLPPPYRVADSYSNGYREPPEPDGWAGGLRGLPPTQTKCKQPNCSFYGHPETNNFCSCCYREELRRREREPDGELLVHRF
Method in brief: as §1

PRPF8 = PRPF8 (UniProt Q6P2Q9)
Method in brief: as §1

PSMD7 = target: T3, PSMD7 (UniProt P51665)
T3 sequence (whole entry): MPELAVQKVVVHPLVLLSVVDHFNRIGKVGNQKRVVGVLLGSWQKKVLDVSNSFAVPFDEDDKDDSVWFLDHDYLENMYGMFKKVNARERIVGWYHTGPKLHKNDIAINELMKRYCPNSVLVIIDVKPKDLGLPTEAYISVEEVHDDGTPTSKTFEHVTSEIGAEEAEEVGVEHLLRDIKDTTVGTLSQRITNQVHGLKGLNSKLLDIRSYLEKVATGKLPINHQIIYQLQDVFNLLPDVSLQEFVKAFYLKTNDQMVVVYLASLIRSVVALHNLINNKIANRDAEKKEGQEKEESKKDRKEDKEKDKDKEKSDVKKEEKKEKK
Method in brief: as §1

UCHL1 = UCHL1 (UniProt P09936)
Chain of UCHL1 (P09936 whole entry, looked up): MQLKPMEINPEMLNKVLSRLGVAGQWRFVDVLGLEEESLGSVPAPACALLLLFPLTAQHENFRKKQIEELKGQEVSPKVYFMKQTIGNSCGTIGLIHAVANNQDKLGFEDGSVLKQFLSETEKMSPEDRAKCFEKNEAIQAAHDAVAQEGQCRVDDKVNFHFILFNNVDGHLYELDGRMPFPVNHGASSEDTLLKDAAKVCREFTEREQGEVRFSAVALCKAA
Method in brief: as §1

UCHL3 = target: T4, UCHL3 (UniProt P15374)
T4 sequence (whole entry): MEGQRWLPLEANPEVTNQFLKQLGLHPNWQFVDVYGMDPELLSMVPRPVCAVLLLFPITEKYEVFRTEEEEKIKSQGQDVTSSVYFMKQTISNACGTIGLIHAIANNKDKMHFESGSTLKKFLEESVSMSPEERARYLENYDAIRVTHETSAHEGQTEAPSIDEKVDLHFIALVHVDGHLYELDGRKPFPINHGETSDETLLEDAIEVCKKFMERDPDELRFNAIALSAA
Method in brief: as §1

UCHL5 = target: T5, UCHL5 (UniProt Q9Y5K5)
T5 sequence (whole entry): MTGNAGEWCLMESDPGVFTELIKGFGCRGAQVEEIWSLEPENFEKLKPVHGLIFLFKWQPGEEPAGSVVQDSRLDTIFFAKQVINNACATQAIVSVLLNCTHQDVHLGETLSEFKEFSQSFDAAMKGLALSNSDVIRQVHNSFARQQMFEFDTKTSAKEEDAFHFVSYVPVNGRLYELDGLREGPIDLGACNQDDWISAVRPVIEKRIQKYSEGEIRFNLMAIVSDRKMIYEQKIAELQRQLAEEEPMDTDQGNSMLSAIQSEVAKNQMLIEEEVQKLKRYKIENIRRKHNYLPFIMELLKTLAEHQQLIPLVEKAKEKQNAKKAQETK
Method in brief: as §1

USP10 = USP10 (UniProt Q14694)
Chain of USP10 (Q14694 whole entry): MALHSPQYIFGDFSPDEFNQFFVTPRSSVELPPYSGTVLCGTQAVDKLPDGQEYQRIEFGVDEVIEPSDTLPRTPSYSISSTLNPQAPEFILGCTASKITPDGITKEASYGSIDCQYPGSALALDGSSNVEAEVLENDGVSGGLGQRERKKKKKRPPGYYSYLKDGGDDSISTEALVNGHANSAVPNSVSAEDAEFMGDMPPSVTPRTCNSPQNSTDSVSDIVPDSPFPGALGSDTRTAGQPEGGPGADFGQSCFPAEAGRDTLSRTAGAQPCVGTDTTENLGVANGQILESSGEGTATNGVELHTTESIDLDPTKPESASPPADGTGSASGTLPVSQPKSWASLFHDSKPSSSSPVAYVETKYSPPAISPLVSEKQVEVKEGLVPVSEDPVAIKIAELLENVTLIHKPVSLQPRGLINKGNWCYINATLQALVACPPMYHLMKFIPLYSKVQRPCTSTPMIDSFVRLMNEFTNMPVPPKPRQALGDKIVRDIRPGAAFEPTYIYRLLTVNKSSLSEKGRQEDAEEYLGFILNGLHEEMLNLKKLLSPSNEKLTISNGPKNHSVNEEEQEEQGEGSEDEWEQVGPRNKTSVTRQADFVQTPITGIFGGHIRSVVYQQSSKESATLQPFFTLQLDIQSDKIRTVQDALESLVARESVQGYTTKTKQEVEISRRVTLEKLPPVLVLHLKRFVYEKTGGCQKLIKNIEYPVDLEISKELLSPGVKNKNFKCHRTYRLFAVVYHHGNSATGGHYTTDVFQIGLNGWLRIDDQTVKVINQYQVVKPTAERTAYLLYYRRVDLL
Method in brief: as §1

USP15 = target: T6, USP15 (UniProt Q9Y4E8)
T6 sequence (whole entry): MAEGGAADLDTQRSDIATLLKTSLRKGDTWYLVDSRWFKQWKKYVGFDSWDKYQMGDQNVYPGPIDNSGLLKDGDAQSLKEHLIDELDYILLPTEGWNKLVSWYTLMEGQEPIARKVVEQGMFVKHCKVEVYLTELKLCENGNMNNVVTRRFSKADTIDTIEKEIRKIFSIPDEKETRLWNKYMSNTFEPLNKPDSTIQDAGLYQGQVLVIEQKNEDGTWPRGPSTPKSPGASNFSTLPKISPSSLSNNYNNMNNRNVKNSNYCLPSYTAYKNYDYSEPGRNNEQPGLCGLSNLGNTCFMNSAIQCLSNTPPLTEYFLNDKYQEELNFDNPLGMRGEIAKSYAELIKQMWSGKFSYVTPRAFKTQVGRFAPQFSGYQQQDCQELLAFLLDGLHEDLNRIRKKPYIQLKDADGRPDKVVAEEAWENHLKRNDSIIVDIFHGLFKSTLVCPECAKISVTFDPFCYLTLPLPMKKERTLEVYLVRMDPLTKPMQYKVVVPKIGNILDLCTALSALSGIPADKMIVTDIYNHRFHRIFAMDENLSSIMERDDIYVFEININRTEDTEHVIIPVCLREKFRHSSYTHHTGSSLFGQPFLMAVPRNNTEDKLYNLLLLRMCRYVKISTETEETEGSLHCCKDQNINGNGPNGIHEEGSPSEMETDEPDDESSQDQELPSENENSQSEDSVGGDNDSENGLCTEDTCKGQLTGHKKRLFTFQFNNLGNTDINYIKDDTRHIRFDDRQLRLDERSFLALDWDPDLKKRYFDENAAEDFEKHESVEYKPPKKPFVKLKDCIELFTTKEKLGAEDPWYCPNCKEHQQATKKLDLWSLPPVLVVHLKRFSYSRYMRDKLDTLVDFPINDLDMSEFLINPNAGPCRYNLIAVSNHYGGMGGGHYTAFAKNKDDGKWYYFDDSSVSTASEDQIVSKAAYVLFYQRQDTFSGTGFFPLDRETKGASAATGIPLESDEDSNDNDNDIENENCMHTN
Method in brief: as §1

USP16 = USP16 (UniProt Q9Y5T5)
Chain of USP16 (Q9Y5T5 whole entry, looked up): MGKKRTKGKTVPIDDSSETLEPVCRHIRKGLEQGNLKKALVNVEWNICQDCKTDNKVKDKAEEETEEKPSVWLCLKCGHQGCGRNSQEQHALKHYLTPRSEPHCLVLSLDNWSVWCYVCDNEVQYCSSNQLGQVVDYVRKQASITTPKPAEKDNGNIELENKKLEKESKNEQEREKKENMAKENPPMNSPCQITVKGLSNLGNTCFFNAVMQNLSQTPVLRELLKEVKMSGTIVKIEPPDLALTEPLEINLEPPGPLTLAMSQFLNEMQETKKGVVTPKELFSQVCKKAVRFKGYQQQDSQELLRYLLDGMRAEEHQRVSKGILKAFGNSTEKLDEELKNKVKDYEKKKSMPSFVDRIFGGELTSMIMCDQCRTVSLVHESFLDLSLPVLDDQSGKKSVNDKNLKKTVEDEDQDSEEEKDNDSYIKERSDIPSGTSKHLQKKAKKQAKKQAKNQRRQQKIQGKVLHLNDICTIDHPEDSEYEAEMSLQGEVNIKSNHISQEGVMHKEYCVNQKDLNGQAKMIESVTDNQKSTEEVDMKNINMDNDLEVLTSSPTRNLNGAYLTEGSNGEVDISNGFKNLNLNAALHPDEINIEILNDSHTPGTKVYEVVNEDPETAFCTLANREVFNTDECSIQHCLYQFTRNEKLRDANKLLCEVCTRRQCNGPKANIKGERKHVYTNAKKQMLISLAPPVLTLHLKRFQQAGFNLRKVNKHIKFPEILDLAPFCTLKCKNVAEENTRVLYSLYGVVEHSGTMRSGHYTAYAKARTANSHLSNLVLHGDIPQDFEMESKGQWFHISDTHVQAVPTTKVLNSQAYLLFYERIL
Method in brief: as §1

Measured: log2 ratio of Biotin-Ahx-Ub-VS probe labelling

Cl.Cn1nc2c(c1CNC(=O)CCl)CCCC2
inactive: OTUD6B -0.361 | PRPF8 -0.184 | PSMD7 -0.299 | UCHL3 0.314 | UCHL5 -0.368 | USP10 -0.24 | USP15 -0.224 | USP16 -0.4
active: OTUD7B -1.04 | UCHL1 -1.7
